This is part of a sample that, as a whole, favours compounds with a hit. Of some 83,000 tested, about 20% had one in any assay.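 Step 1: grow cells in 96-well plates. Step 2: add test compound at a single concentration. Step 3: incubate 48 h. Step 4: record percent growth.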 Unmarked numbers belong to inactive results. The source made the active and inactive calls. Rule for the calls: active = growth percent below 10; inactive = the rest.
How the values were obtained:
Test in all cases: NCI-60 one-dose screen, 48 h (100 = growth as untreated, 0 = no growth, -100 = all killed)
Conditions in all cases: 10 µM
NCI-H460 lung = test system: NCI-H460 lung
HOP-92 NSCLC = test system: HOP-92 NSCLC
RXF 393 renal = test system: RXF 393 renal
SK-MEL-5 melanoma = test system: SK-MEL-5 melanoma
CCRF-CEM leukemia = test system: CCRF-CEM leukemia
NCI/ADR-RES ovarian = test system: NCI/ADR-RES ovarian
T-47D breast = test system: T-47D breast
BT-549 breast = test system: BT-549 breast
MDA-MB-435 melanoma = test system: MDA-MB-435 melanoma
SW-620 colon = test system: SW-620 colon
HCT-116 colon = test system: HCT-116 colon
HCC-2998 colon = test system: HCC-2998 colon
KM12 colon = test system: KM12 colon
SNB-19 CNS = test system: SNB-19 CNS
ACHN renal = test system: ACHN renal
MCF7 breast = test system: MCF7 breast
SR leukemia = test system: SR leukemia
OVCAR-4 ovarian = test system: OVCAR-4 ovarian

| Structure (SMILES) | growth (NCI-H460 lung) | growth (HOP-92 NSCLC) | growth (RXF 393 renal) | growth (SK-MEL-5 melanoma) | growth (CCRF-CEM leukemia) | growth (NCI/ADR-RES ovarian) | growth (T-47D breast) | growth (BT-549 breast) | growth (MDA-MB-435 melanoma) | growth (SW-620 colon) | growth (HCT-116 colon) | growth (HCC-2998 colon) | growth (KM12 colon) | growth (SNB-19 CNS) | growth (ACHN renal) | growth (MCF7 breast) | growth (SR leukemia) | growth (OVCAR-4 ovarian) |
| --- | --- | --- | --- | --- | --- | --- | --- | --- | --- | --- | --- | --- | --- | --- | --- | --- | --- | --- |
| Fc1ccc(-c2csc(Nc3cccc(Nc4nc(-c5ccc(F)cc5)cs4)c3)n2)cc1 | 40.4% | 39.2% | 75.5% | 61.2% | 59.1% | 63.7% | 7.43% (active) | 64% | 63.1% | 70.3% | 57.7% | 35.2% | 37.6% |  |  |  |  |  |
| O=C(c1ccccc1)c1ccc2nc(-c3ccccc3Br)[nH]c2c1 |  | -90.6% (active) | -90.4% (active) | -97.6% (active) | -9.65% (active) | 0.18% (active) | -59.3% (active) | -76.4% (active) | -21% (active) | -17.9% (active) |  | -96.3% (active) | -44.2% (active) | 4.77% (active) | -98.2% (active) |  |  |  |
| COc1ccccc1-n1cc(C#N)c(N)c1C(=O)c1ccc(Cl)cc1Cl | 12.5% | 44.2% | -8.31% (active) | 17.3% | 7.78% (active) | 16.4% | 28.5% | 31.4% | -38.3% (active) | 25% | 36.6% | 58.5% | 22.9% | 30.1% | 48.3% |  |  |  |
| COc1ccc(OC)c(-n2cc(C#N)c(N)c2C(=O)c2ccc(Cl)cc2Cl)c1 |  | 91.6% | 55.5% | 54.2% | 11.4% | 30.4% | 42.6% | 48.3% | -37.1% (active) | 26.8% |  | 64.8% | 27.4% | 45.5% |  |  |  |  |
| COc1ccc(C2c3sc4ccc(C)cc4c3Oc3nc[nH]c(=O)c32)cc1 (stereo unspecified) | 95.6% |  | 85.7% | 88.8% | 91.7% | 65.4% | 83.4% | 77.9% | -0.755% (active) | 67.1% |  | 94% | 61.1% |  |  | 69.6% |  |  |
| C#CCOc1cc(N(CC)CC)ccc1C(C(=O)NC(C)(C)C)N(C(=O)C1CCc2cc(F)ccc2O1)c1ccc(F)cc1F (stereo unspecified) |  | 30.5% | 64.6% | 11.2% | 39.7% | 53.1% | 37.4% | 31.1% | 40.6% | 53.7% |  | 78.1% | 25% | 39.8% |  |  |  |  |
| CCn1c(SCC(=O)Nc2ccc(-c3nc4ccccc4[nH]3)cc2)nc2ccccc2c1=O | -56.2% (active) |  | -87.1% (active) | -51.2% (active) | 44.7% | -42.6% (active) | -58.2% (active) | -83.6% (active) | -94.7% (active) | -35.5% (active) |  | -31.6% (active) | -14.5% (active) |  | -86.4% (active) | -71.7% (active) | -15.2% (active) |  |
| COc1ccc(C(=O)COc2ccc(NC(=O)Nc3ccc(Cl)c(C(F)(F)F)c3)cc2)cc1 | 25.5% |  | -52.1% (active) | -67.3% (active) |  | 17.7% | 12.5% | 38% | 27.3% | 54.6% |  | 1.03% (active) | 13.6% |  | 17.9% |  | 7.72% (active) |  |
| COc1ccc2[nH]cc(-c3nc(N)nnc3-c3cn(C)c4ncc(Br)cc34)c2c1 | 1.08% (active) | -2.43% (active) | -14% (active) | -50.1% (active) | 1.4% (active) | 12.5% | 48.5% | -38.5% (active) | -38.8% (active) | 17.8% | 1.45% (active) | 11.8% | 5.71% (active) | 30% | 10.2% |  |  |  |
| CCOC(=O)C1=C(N)N(c2ccc(C)cc2)C2=C(C(=O)CC(C)(C)C2)C1c1ccccc1Br (stereo unspecified) | 53.5% | 71.6% | 86.5% | 77.4% | 39.5% | 95.7% | 69.6% | 93.9% | 82.6% | 46% |  | 89.4% | 83.8% | 86.7% | 85.9% |  |  | 83.2% |
| COc1cc(C2CC(c3ccccc3)=Nc3c(N)nc(N)nc3N2)ccc1Oc1nc(NCCO)nc(N2CCOCC2)n1 (stereo unspecified) | 110% | 86.3% | 95.7% | 98.7% | 92.4% | 109% | 90% | 92.6% | 102% | 107% | 105% | 115% | 102% |  |  | 83% | 66% | 105% |
| Cc1ccc(S(=O)(=O)N2CCN(S(=O)(=O)c3oc(-c4ccccc4)nc3C#N)CC2)cc1 | 76.2% | 93% | 87.6% | 63.7% | 75.7% | 83% | 60.8% | 76.1% | 77.6% | 90% |  | 106% | 82.5% | 78.6% |  | 47.6% | 31.4% |  |
| COc1ccc(-n2c(SCC(=O)NNS(=O)(=O)c3ccccc3)nc3ccc(Cl)cc3c2=O)cc1 | 115% | 101% | 100% | 98.9% | 108% | 105% | 94.8% | 105% | 103% | 105% | 95.6% | 118% | 102% |  |  |  |  |  |
| CC(C)(C)c1cc(/C=C2\S/C(=N/c3ncn[nH]3)NC2=O)cc(C(C)(C)C)c1O | 3.73% (active) |  | -17.5% (active) | -25.2% (active) | 11% | 5.61% (active) | 10.3% | -2.05% (active) | 11.9% | 15.1% | 7.92% (active) | 14.5% | 20.2% | 23.7% |  | 8.22% (active) | 6.04% (active) |  |
| O=C(CSc1nc2ccccc2c(=O)n1-c1ccc(Cl)cc1)Nc1ccc(-c2nc3ccccc3[nH]2)cc1 | -12.6% (active) |  | -35.1% (active) | 47.7% |  | -3.44% (active) | -68.5% (active) | 35.6% | -16% (active) | 7.92% (active) |  | 4.31% (active) | 17% | 18.3% |  |  | -15.2% (active) | -75.6% (active) |
| COC(=O)CNC(=O)COc1c(OC)c(OC)cc2oc(-c3cccc(C(=O)Nc4ccc(Cl)cc4)c3)cc(=O)c12 | 12.6% | 39.1% | 45.9% | 4.43% (active) | 94.7% | 47.5% | 37.9% | 1.95% (active) | 28.5% | 51.4% |  | 74.2% | 41.5% | 25.9% | 47.2% |  | 61.2% |  |
| C#C[C@]1(O)CC[C@H]2[C@@H]3CC=C4c5sc(Nc6ccc(N(C)C)cc6)nc5CC[C@]4(C)[C@H]3CC[C@@]21C | 7.37% (active) | 9.62% (active) | -51.3% (active) | 0.6% (active) | -1.45% (active) | 9.68% (active) | 28.6% | -58.8% (active) | 5.17% (active) | 4.36% (active) | -77.9% (active) | 33.4% | 2.83% (active) |  | -4.47% (active) | -36.2% (active) |  | 36.1% |
| C#C[C@]1(O)CC[C@H]2[C@@H]3CC=C4c5sc(Nc6ccc(C(F)(F)F)cn6)nc5CC[C@]4(C)[C@H]3CC[C@@]21C | -35.8% (active) | -7.64% (active) | -37.9% (active) | -97.1% (active) | 6.72% (active) | -19.9% (active) | 8.97% (active) | -50% (active) | 1.17% (active) | -32.8% (active) | -66.9% (active) | 4.01% (active) | -16.5% (active) |  |  |  | 1.07% (active) |  |
| C#C[C@]1(O)CC[C@H]2[C@@H]3CC=C4c5sc(Nc6cc(C)cc(C)n6)nc5CC[C@]4(C)[C@H]3CC[C@@]21C | -34.3% (active) | -22.2% (active) | -40% (active) | -99.7% (active) | 5% (active) | 0.407% (active) | -35.6% (active) | -50.4% (active) | -6.28% (active) | -86.9% (active) |  | 1.37% (active) | -16.7% (active) |  |  | -89.7% (active) |  |  |
| COc1cccc(O)c1/C=C1\SCc2cc3c(OC)cccc3[o+]c21 | 127% | 154% |  |  | 101% | 108% |  | 111% | 132% | 115% |  | 114% | 110% | 101% |  |  |  |  |
| COc1cc2oc(-c3cccc(C(=O)Nc4ccc(Cl)cc4)c3)cc(=O)c2c(OCCN)c1OC | -87.2% (active) | -84% (active) | -85% (active) | -94.7% (active) | -52.6% (active) | -74.7% (active) | -73.8% (active) | -88.2% (active) | -76.9% (active) | -79.4% (active) |  | -80.8% (active) | -83.2% (active) |  |  |  | -48.6% (active) |  |

From PubChem BioAssay (NCI)
